Our source for the max response, Potency and outcome values is PubChem BioAssay (NCATS).

One assay relates to CRL-7250. Kind of assay: Cytotoxic Profiling of Annotated Libraries Using Quantitative High-Throughput Screening (AID 1296008). On max response: on the % scale 0 is the no-effect control and ±100 the full control effect. The note with it: Five cell lines viability, CellTiter-Glo ATP luminescence, 48-72 h; max response: stronger effect = lower value. The procedure, abridged: (§1)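 Cytotoxicity was measured as CellTiter-Glo ATP luminescence, read after 10 min at room temperature. Compound treatment of the cells lasted 48 or 72 hr at 37 degrees Celsius in a qHTS format.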
(Cellular ATP, detected with luciferase, serves as a proxy for viable cell number.)

Assay [1] has as its system HaCat. The description is as above. The conditions noted are these: Five cell lines viability, CellTiter-Glo ATP luminescence, 48-72 h; max response: stronger effect = lower value. The procedure, abridged: as §1
Another assay deals with KB-3-1. Described as above. The note with it: Five cell lines viability, CellTiter-Glo ATP luminescence, 48-72 h; max response: stronger effect = lower value. The procedure, abridged:
as §1

The next assay has as its system NIH3T3. The description is as above. The note with it: Five cell lines viability, CellTiter-Glo ATP luminescence, 48-72 h; max response: stronger effect = lower value. The procedure, abridged: as §1
The test system of the next assay is TAB165. The assay is described as follows: qHTS profiling for inhibitors of Plasmodium falciparum proliferation (AID 504749). The conditions noted are these: P. falciparum in erythrocytes, SYBR Green DNA, 72 h; series mostly up to 28.7 µM. The procedure, abridged:
(§2)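 Infected RBCs, 0.3% parasitemia/2.5% Hct final; cpd 72 h, 37 C, 5% CO2; lysis buffer with saponin/triton/SYBR Green I, o/n RT dark; FI 485/535; norm. to artemisinin (0.29 uM) and DMSO.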

In the next assay the test system is W2. Described as above. The conditions noted are these: P. falciparum in erythrocytes, SYBR Green DNA, 72 h; series mostly up to 28.7 µM. The gist of the method:
as §2

A further assay concerns HEK293. Kind of assay: Cytotoxic Profiling of Annotated Libraries Using Quantitative High-Throughput Screening (AID 1296008). On max response: on the % scale 0 is the no-effect control and ±100 the full control effect. The conditions noted are these: Five cell lines viability, CellTiter-Glo ATP luminescence, 48-72 h; max response: stronger effect = lower value. The procedure, abridged: as §1
The subject of the next assay is MCC-13. The assay is described as follows: qHTS assay to identify novel small-molecules to repurpose for Merkel cell carcinoma treatment (AID 1296009). The note with it: MCC and control cell lines, CellTiter-Glo viability, 72 h; series mostly up to 46 µM. The gist of the method:
(§3)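 72 hr, 37 degree celsius; NPC 8-pt / MIPE 11-pt dose response; compound pinned in DMSO; CellTiter-Glo, 10 min RT, luminescence; normalized to no-cell and DMSO controls.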

Assay [2] relates to HACAT. Described as above. The note with it: MCC and control cell lines, CellTiter-Glo viability, 72 h; at 44.8 µM (top of the series) unless noted. The procedure, abridged:
as §3

In a further assay the test system is HEK293T. The assay is described as above. The conditions noted are these: MCC and control cell lines, CellTiter-Glo viability, 72 h; at 44.8 µM (top of the series) unless noted. The gist of the method: as §3

SMILES strings stand for the structures. Values joined by “and” are separate entries in the source; they are usually repeats but may differ in a detail not shown here. Identical values can stand only once. Records with an inconclusive call do not appear. Unmarked numbers belong to inactive results. Active and inactive are the calls of the source. The call rests on the fitted dose curve; in most records, active means well fitted inhibition curve with a large enough effect; inconclusive means small, poorly fitted or top-dose-only effect; inactive means flat fitted curve, though single readings scatter.
Further: nearly all actives have a fitted effect of over 60% in size.
Potency means the concentration at half of the fitted maximal effect.

In the case of `CCCCN(CC)c1nc(C)nc2c1c(C)cn2-c1c(C)cc(C)cc1C`, the max response in the assay on CRL-7250 was -5.83%; in the assay on HaCat [1], 4.42%; in the assay with KB-3-1, -14.3%; in the assay on NIH3T3 it was -2.65%.

For `O=C(OCc1ccccc1)c1ccccc1`, the Potency entry with TAB165, in the assay on W2 and in the assay on MCC-13 was “inactive” throughout. The max response was -2.07% with HEK293, 4.92% in the assay on HaCat [1], 3.34% in the assay with KB-3-1 and 0.848% in the assay on NIH3T3.

On to `O=C1CN(/N=C/c2ccc([N+](=O)[O-])o2)C(=O)N1`, for which the result in the assay on CRL-7250 and in the assay with NIH3T3 was inactive. In addition, the max response is 1.83% in the assay on HaCat [1] and -3.33% with KB-3-1.

Consider `Cc1cc(O)c2ccccc2c1O`, for which the Potency entry with TAB165 and with MCC-13 was “inactive” throughout. In addition, in the assay on W2, the Potency was 9.53 µM (active). For the same molecule, the max response in the assay with CRL-7250 was -18%; in the assay with KB-3-1, 6.5%. Besides, the molecule was called inactive in the assay on HaCat [1] and in the assay on HACAT [2].

`CN(C)c1ccc(N=NS(=O)(=O)O)cc1`: the max response in the assay on HaCat [1] was -1.75%; with KB-3-1, -10.4%; with NIH3T3 it was 2.87%. Also, in the assay on MCC-13, the Potency result was “inactive”.

For the molecule `N=C1N=C(N)c2cc3ccccc3cc21`, the Potency is 17.2 µM (active) in the assay on CRL-7250, 19.3 µM (active) in the assay with HEK293, 10.9 µM (active) in the assay on NIH3T3 and 43.3 µM (active) in the assay on MCC-13.

Turning to `COC(=O)C1=C(C)NC(C)=C(C(=O)OCC(C)=O)C1c1ccccc1[N+](=O)[O-]` (centres undefined), the call in the assay with HEK293, in the assay with HaCat [1], in the assay with HACAT [2] and in the assay with HEK293T was inactive. Besides, the max response with NIH3T3 is -4.97%.

On to `O=C(O)c1ccccc1Nc1cccc(C(F)(F)F)c1`, for which the Potency result in the assay on TAB165, in the assay on W2 and with MCC-13 was “inactive” throughout. The results for the max response with CRL-7250, in the assay with HEK293 and in the assay with NIH3T3 were 0.849%, 3.56% and -2.26%, respectively.

For the molecule `Clc1ccccc1-c1nc(-c2ccncc2)no1`, the max response with CRL-7250 is -4.27%; in the assay with KB-3-1, 12%. Besides, the molecule was classed as inactive in the assay with HaCat [1] and with HACAT [2]. In addition, the Potency result in the assay with MCC-13 was “inactive”.

`Cc1nc2ccccc2n1Cc1ccc(Cl)cc1`: the Potency result in the assay on TAB165 and in the assay on MCC-13 was “inactive” in each case. Also, the Potency in the assay on CRL-7250 was 2.11 µM (active); in the assay on HEK293, 1.68 µM (active). The max response was -8.87% with KB-3-1 and -22.4% in the assay with NIH3T3.

For the molecule `Cc1onc(-c2c(F)cccc2Cl)c1C(=O)N[C@@H]1C(=O)N2[C@@H]1SC(C)(C)[C@@H]2C(=O)O`, the figures for the max response in the assay with CRL-7250 and with NIH3T3 were -6.01% and -7.78%, respectively. Also, the molecule was called inactive in the assay on HEK293 and in the assay with HEK293T.

As to `CC1(C)S[C@@H]2[C@H](NC(=O)[C@H](N)c3ccc(O)cc3)C(=O)N2[C@H]1C(=O)O`, the max response with CRL-7250 was -12.2%. Moreover, the result in the assay with HEK293, with NIH3T3 and in the assay with HEK293T was inactive.

As to `C=CCN1C(=O)C(CC(C)C)NC1=S` (centres undefined), the Potency result in the assay with TAB165 and in the assay on W2 was “inactive” in each case.

For the molecule `Nc1nc2ccc([N+](=O)[O-])cc2s1`, in the assay with HaCat [1], the Potency is 27.3 µM (active). The Potency entry in the assay with MCC-13 was “inactive”.

In the case of `CC1(C)C[C@@H]1C(=O)N/C(=C\CCCCSC[C@H](N)C(=O)O)C(=O)O`, the Potency entry with TAB165 and in the assay on W2 was “inactive” in each case. Also, the max response with KB-3-1 is 4.27% and -2.38%.

Consider `CCCCCC[C@@H](O)C/C=C\CCCCCCCC(=O)O`, for which the Potency result in the assay with TAB165 and with W2 was “inactive” each time. Moreover, the max response in the assay on KB-3-1 is -2.77% and 6.21% and -9.38%.

Regarding `Cc1[nH]cnc1CN1CCc2c(c3ccccc3n2C)C1=O`, the Potency entry in the assay on TAB165, in the assay on W2 and in the assay with MCC-13 was “inactive” throughout.

Regarding `COC(=O)C1=C(C)NC(C)=C(C(=O)OCC(C)C)C1c1ccccc1[N+](=O)[O-]` (centres undefined), the Potency in the assay with TAB165 is 10 µM (active); in the assay on W2, 6.01 µM (active). Also, the max response is 0.281% in the assay with HaCat [1] and -5.79% with NIH3T3.

Turning to `O=C(O)c1cc(O)c(O)c(O)c1`, the Potency in the assay on W2 is 5.36 µM (active).

On to `Oc1c(Br)cc(Br)c2cccnc12`, for which the Potency entry in the assay with W2 and in the assay with MCC-13 was “inactive” throughout.

Turning to `C=CC(N)CCC(=O)O` (centres undefined), the Potency result in the assay on TAB165 and with W2 was “inactive” in each case. The max response in the assay on KB-3-1 was 3.37%.

In the case of `C[S+](CC[C@H](N)C(=O)O)C[C@H]1O[C@@H](n2cnc3c(N)ncnc32)[C@H](O)[C@@H]1O` (some centres undefined), the Potency result in the assay on W2 was “inactive”. Also, the max response in the assay on KB-3-1 is 16.4% and -2.48%.

For `COc1cc(/C=C/C(=O)CC(=O)/C=C/c2ccc(O)c(OC)c2)ccc1O`, in the assay with W2, the Potency was 6.75 µM (active). Also, the max response with KB-3-1 is 44.3%.

On to `O=C(O)COc1ccc(C(=O)c2cccs2)c(Cl)c1Cl`, for which the Potency result in the assay on TAB165 and with W2 was “inactive” throughout. Further, the max response in the assay on KB-3-1 is -1.65% and 4.87%.

Consider `C=C(Nc1ccc(OCC)cc1)Nc1ccc(OCC)cc1`, for which the Potency result in the assay with TAB165 is “inactive”. Moreover, the max response in the assay on KB-3-1 was -11.3% and -9.03%.

For `O=C(O)[C@H](O)[C@@H](O)[C@H](O)[C@H](O)CO`, the Potency entry in the assay on TAB165 and in the assay on W2 was “inactive” throughout.

Turning to `CC1(C)S[C@@H]2[C@H](NC(=O)[C@H](N)c3ccccc3)C(=O)N2[C@H]1C(=O)O`, the molecule was called inactive in the assay with HACAT [2]. The Potency entry in the assay on MCC-13 is “inactive”.

With `CCCCC[C@H](O)/C=C/[C@@H]1[C@@H](C/C=C\CCCC(=O)O)[C@@H](O)C[C@H]1O`, the Potency entry in the assay with TAB165 and with W2 was “inactive” throughout. The max response with KB-3-1 was 4.45% and 3.57%.

With `CN1[C@@H](CC(=O)c2ccccc2)CCC[C@H]1C[C@H](O)c1ccccc1`, the Potency in the assay on TAB165 is 14.1 µM (active); in the assay with W2, 5.36 µM (active). For the same molecule, the max response in the assay with KB-3-1 is -11.5%.

`O=C(O)/C=C/C(O)c1ccc(Cl)cc1` (centres undefined): the Potency entry in the assay with TAB165 and in the assay on W2 was “inactive” each time.

For the molecule `CC1OC1P(=O)(O)O` (centres undefined), the Potency result in the assay on TAB165 and with W2 was “inactive” each time.

`CC[C@H]1OC(=O)[C@H](C)[C@@H](O[C@H]2C[C@@](C)(OC)[C@@H](O)[C@H](C)O2)[C@H](C)[C@@H](O[C@@H]2O[C@H](C)C[C@H](N(C)C)[C@H]2O)[C@](C)(O)C[C@@H](C)C(=O)[C@H](C)[C@@H](O)[C@]1(C)O`: in the assay on KB-3-1, the max response is 12% and -5.16%.

Regarding `Cc1ccccc1CNc1ncnc2c1ncn2C1OC(CO)C(O)C1O` (centres undefined), the Potency entry in the assay with TAB165 and with W2 was “inactive” in each case.
